The values below come from PubChem BioAssay AID1159580 (chemical genetic matrix, 2015).

The experiment is described as follows: chemical genetic growth profiling, strain panel (AID 1159580).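 Also: tested at 20 µM; growth read once vehicle control cultures reached saturation at 30 °C; 1 = growth at the plate median or of vehicle wells; lower values mean less growth of the strain.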 Particulars: S. cerevisiae deletion strains, growth OD.
Where [1] appears, read: locus YAL040C, strain CLN3, hits give low values.
Setting [2] is: locus YCL061C, strain MRC1 (second series), hits give low values.
Setting [3] is: locus YDR363W, strain ESC2, hits give low values.
[4] abbreviates: locus YER002W, strain NOP16, hits give low values.
Where [5] appears, read: locus YGR078C, strain PAC10, hits give low values.
[6] abbreviates: locus YNL175C, strain NOP13, hits give low values.
Setting [7] is: locus YNL197C, strain WHI3, hits give low values.
Where [8] appears, read: locus YNL224C, strain SQS1, hits give low values.
The mark [9] stands for this setting: locus YNL322C, strain KRE1, hits give low values.
Setting [10] is: locus YOR083W, strain WHI5 (second series), hits give low values.

In all, about 5,500 compounds went through this assay and about 2,000 (36%) were called active. Roughly 18% stayed inconclusive and do not appear here. The list shows a part of the results. Unmarked numbers belong to inactive results. Rule as the data show it: active = normalized growth mostly below about 0.91 (no sharp cut-off); inconclusive = no clear call, values can overlap the other calls; inactive = mostly above about 0.92.

With `NC(N)=Nc1ccc2[nH]c3c(c2c1)C[C@@]1(O)[C@H]2Cc4ccc(O)c5c4[C@@]1(CCN2CC1CC1)[C@H]3O5`, the normalized growth was 1.02 (locus YAL013W, strain DEP1, hits give low values); 1.07 under setting [1]; 0.991 under setting [2]; 0.986 (locus YDR150W, strain NUM1, hits give low values); 1.04 under setting [3]; 1.01 under setting [4]. Moreover, the normalized growth under setting [5] is 0.991; the normalized growth (locus YJR075W, strain HOC1, hits give low values) is 1.01; the normalized growth under setting [6] was 0.998; the normalized growth under setting [7] was 0.985; the normalized growth under setting [8] was 1; the normalized growth under setting [9] is 1.03. In addition, under setting [10], the normalized growth was 0.97.
Regarding `Oc1ccc(C2CNCc3sccc32)cc1O` (stereo unspecified), the normalized growth is 1.01 under setting [1]; 0.962 under setting [2]; 0.999 under setting [3]; 1 under setting [4]; 0.998 under setting [5]; 1 (locus YMR263W, strain SAP30, hits give low values). The normalized growth is 1.01 (locus YNL128W, strain TEP1, hits give low values); 0.963 (locus YNL153C, strain GIM3, hits give low values); 0.995 under setting [6]; 0.995 under setting [7]; 1 under setting [8]; 0.892 (active) under setting [9]. Further, the normalized growth under setting [10] is 1.
